According to PubChem BioAssay (NCATS):
Records with an inconclusive call do not appear. Unmarked numbers belong to inactive results. Active and inactive are the calls of the source. Calls come from the whole dose curve; as a rule, active = well fitted inhibition curve with a large enough effect; inconclusive = small, poorly fitted or top-dose-only effect; inactive = no such curve, though single readings can be large or run the other way.

molecular target: Rap guanine nucleotide exchange factor 3 (Homo sapiens) (UniProt O95398); assay: Confirmatory qHTS for antagonist of cAMP-regulated guanine nucleotide exchange factor 3 (EPAC1) (AID 1645880); conditions: EPAC1 Rap1B-BODIPY-GDP exchange, fluorescence; series mostly up to 115 µM; activity, negative = inhibition: at the top concentration; note: nearly all actives have a fitted effect of over 55% in size
Description: Assay Provider (PI): Xiaodong Cheng Ph.D. The University of Texas Medical Branch, […], TX MLPCN Grant: NS066510 In multi-cellular eukaryotic organisms, the effects of cAMP are transduced by two ubiquitously-expressed intracellular cAMP receptors, the classic protein kinase A/cAMP-dependent protein kinase (PKA/cAPK) and the more recently discovered exchange protein directly activated by cAMP/cAMP-regulated guanine nucleotide exchange factor (EPAC/cAMP-GEF). Both PKA and EPAC are ubiquitously expressed in all tissues, and an increase in intracellular cAMP levels will lead to the activation of both PKA and EPAC. Therefore, careful dissections of the individual role and relative contribution of EPAC and PKA within the overall cAMP signaling in various model systems are critical for further elucidating the mechanism of cAMP signaling. To date no EPAC-specific antagonists and agonist, as well as isoform-specific agonists have been reported, and developing EPAC-specific pharmacological probes to determine the physiological functions that EPAC play in the overall cAMP-mediated signaling remains a major challenge within the research field. Furthermore, identified regulators of EPAC may lead to new mechanism-based therapeutic strategies specifically targeting the EPAC / cAMP-signaling components as EPAC has been implicated to play important roles in major human pathological conditions such as diabetes, heart disease, and cancer. This qHTS will be used to screen the Molecular Libraries Small Molecule Repository (MLSMR) as a concentration-titration series using the NCGC unique quantitative screening (qHTS) platform to find activators for EPAC1. In addition, this assay will also be used as a counterscreen for the EPAC2 qHTS. This fluorescent based assay is developed and validated for EPAC1 that measures exchange using EPAC effector Rap1 complex with BODIPY-GDP, a GDP analog with a tethered fluorophores. Activators are identified by monitoring the change in fluorescence signal as the exchanged free BODIPY-GDP has a reduced fluorescence compared to Rap1-bound BODIPY-GDP. Increase in signal (activation) is the desired outcome for the EPAC1 agonist while no activity in this assay is desired for the EPAC2 agonist counterscreen. Reference: [1] de Rooij, J., Zwartkruis, F. J., Verheijen, M. H., Cool, R. H., Nijman, S. M., Wittinghofer, A., and Bos, J.L. (1998) Nature 396, 474-477. Kawasaki, H., Springett, G. M., Mochizuki, N., Toki, S., Nakaya, M., Matsuda, M., Housman, D. E., and Graybiel, A. M. (1998) Science 282, 2275-2279.
Briefly, three uL of reagents (100 nM EPAC1, 250 nM RAP1B-BODIPY-GDP, 50 uM GDP) were dispensed into a 1536-well Greiner black solid-bottom medium binding assay plate. Controls and test compounds (23 nL) were transferred to the plate via a Kalypsys pin tool equipped with a 1536-pin array. The plates were centrifuged at 1,000 rpm for 15 seconds followed by 5 minute incubation at room temperature. The assay plates were read at 5 minute intervals for 30 minutes in the ViewLux plate reader using 480nm excitation and 540nm emission filters. The results were normalized to the […] positive control ATA and DMSO.
Potency is the fitted concentration of half-maximal effect.

Sequence of Rap guanine nucleotide exchange factor 3 (Homo sapiens) (O95398 whole entry, looked up): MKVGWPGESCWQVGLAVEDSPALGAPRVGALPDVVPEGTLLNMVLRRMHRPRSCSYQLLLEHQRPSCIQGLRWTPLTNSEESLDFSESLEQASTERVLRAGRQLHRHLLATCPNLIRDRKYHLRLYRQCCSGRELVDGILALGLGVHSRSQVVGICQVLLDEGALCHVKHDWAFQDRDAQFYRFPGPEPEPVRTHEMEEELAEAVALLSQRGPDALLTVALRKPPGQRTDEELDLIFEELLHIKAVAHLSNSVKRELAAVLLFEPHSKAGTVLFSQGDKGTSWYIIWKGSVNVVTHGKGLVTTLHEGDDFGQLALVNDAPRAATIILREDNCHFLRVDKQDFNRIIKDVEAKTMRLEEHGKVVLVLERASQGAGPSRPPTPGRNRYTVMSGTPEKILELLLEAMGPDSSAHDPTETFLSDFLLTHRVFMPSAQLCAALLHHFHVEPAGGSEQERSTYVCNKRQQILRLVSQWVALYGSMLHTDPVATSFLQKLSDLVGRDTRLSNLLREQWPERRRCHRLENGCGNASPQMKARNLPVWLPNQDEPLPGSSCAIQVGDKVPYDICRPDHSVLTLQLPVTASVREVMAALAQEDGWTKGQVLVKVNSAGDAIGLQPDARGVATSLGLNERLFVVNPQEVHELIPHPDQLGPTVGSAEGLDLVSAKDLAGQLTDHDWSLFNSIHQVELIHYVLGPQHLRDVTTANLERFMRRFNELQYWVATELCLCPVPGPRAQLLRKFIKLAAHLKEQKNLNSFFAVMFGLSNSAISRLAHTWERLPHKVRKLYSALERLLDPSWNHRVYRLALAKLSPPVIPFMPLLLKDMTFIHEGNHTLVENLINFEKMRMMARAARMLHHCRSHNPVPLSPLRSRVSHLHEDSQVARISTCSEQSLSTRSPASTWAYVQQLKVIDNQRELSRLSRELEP

Row | SMILES | activity, negative = inhibition [%] | Potency
1 | O=C1CCN(Cc2ccccc2)CCN1[C@H](COc1ccccc1)Cc1ccccc1 | -8.39 | –
2 | COc1ccc(OCC(=O)NCCC2=CCCCC2)c([N+](=O)[O-])c1 | -19.1 | –
3 | Cc1ccc(S(=O)(=O)NC(=O)Cn2nnc(-c3ccccc3)c2COc2ccc3ccccc3c2)cc1 | – | 19 µM (active)
4 | O=C(COc1ccccc1Cl)Nc1cccc(S(=O)(=O)NC2=NCCCCC2)c1 | -12.5 | –
5 | CCOc1ccc(/C=C/C(=O)c2cc(Br)ccc(=O)c2O)cc1 | – | 33.8 µM (active)
6 | OC[C@H]1O[C@H](OCCc2ccc(O)cc2)[C@H](O)[C@@H](O)[C@@H]1O | -7.11 | –
7 | COc1ccc(-c2nc3n(c(=O)c2C#N)CCS3)cc1 | -15.9 | –
8 | CCNC(=O)C1(C)CCN(C(=O)c2ccc(C(=O)OC)cc2)C1 (stereo not given) | -20.5 | –
9 | C/C(=N\N1C(=O)c2ccccc2NC1c1ccco1)c1ccccc1O (stereo not given) | – | 75.7 µM (active)
10 | Nc1ccn(C2C=CC(CO)O2)c(=O)n1 (stereo not given) | -3.01 | –
11 | Cc1ccc(NC(=O)c2c(NC(=O)C(F)(F)F)sc3c2CCCCC3)cc1 | – | 84.9 µM (active)
12 | CCCOc1ccccc1Cn1c(=O)oc2ccccc21 | -26.7 | –
13 | COc1cccc(C(=O)N(Cc2cc3ccc(C)cc3nc2N(C)C)C2CC2)c1OC | -15.8 | –
14 | CC(OC(=O)CN1C(=O)COc2ccccc21)C(=O)NCc1ccc(F)cc1 (stereo not given) | -12.6 | –
15 | COC(=O)c1ccccc1NC1=C/C(=N\S(=O)(=O)c2ccc(C(=O)O)cc2)c2ccccc2C1=O | – | 22.4 µM (active)
16 | CC(=O)Nc1ccc(S(=O)(=O)NCCC(=O)Nc2cc(C)ccn2)cc1 | -19.6 | –
17 | COC(=O)c1sc(-c2ccc(C(C)(C)C)cc2)cc1NC(=O)c1ccccc1C(=O)O | – | 50.1 µM (active)
18 | Cc1cccc(NC(=O)CN2C(=O)S/C(=C\c3ccc(O)c([N+](=O)[O-])c3)C2=O)c1 | – | 23.9 µM (active)
19 | COC(=O)c1ccc(/C=C2\CCn3c2nc2cc(C(=O)O)ccc2c3=O)cc1 | -26.6 | –
20 | Oc1cccc(C(Nc2ccccn2)c2ccc3cccnc3c2O)c1Cl (stereo not given) | -19.6 | –

Row | SMILES | activity, negative = inhibition [%] | Potency
21 | COc1cccc(NC(=O)c2csc3c2CCCC3)c1 | -20.7 | –
22 | CCOC(=O)c1sc(N=NC2=C(O)CCCC2=O)c(C(=O)OCC)c1C | – | 8.91 µM (active)
23 | O=c1c2ccccc2oc2ccc(Oc3ccccc3)cc12 | -13.3 | –
24 | CCOC(=O)c1c(/N=C/C2=C(O)CC(C)(C)CC2=O)sc(C)c1C | 29 | –
25 | CCOC(=O)c1cccc(NC(=O)N2CCC(CN3CCCCCC3)CC2)c1 | -14.5 | –
26 | O=c1c2ccccc2[nH]c(=S)n1-c1cccc(S(=O)(=O)N2CCCC2)c1 | -12.4 | –
27 | CCC(=O)Nc1ccc(C(=O)NNC(=O)c2ccc([N+](=O)[O-])cc2)cc1 | -8.63 | –
28 | CCOc1ccc(CCNc2ncnc3onc(-c4ccc(Cl)cc4)c23)cc1OCC | -22.3 | –
29 | Cc1ccc(C)c(N2CCN(C(=O)CCc3nc(-c4ccc(Cl)cc4)no3)CC2)c1 | -29 | –
30 | Oc1ccc(/C=N/Nc2ncnc3c2ncn3Cc2ccccc2)cc1O | – | 3.55 µM (active)
31 | Cc1cc2oc(=O)c3c(c2cc1OC(=O)c1ccco1)CCCC3 | -23.4 | –
32 | COC(=O)C1=CN(Cc2ccc(OC)c(OC)c2)C=C(C(=O)OC)C1c1cccc(F)c1 | -20.4 | –
33 | COC(=O)c1ccccc1NC(=O)CN1C(=O)COc2ccccc21 | -23.1 | –
34 | Cc1cccc(Cn2cc(SCC(=O)Nc3nccs3)c3ccccc32)c1 | -11.2 | –
35 | Nc1ccc2ccccc2c1C(=O)c1ccccc1 | -10.9 | –
36 | Cc1ccc(NC(=O)C2CCCN2S(=O)(=O)c2cccc3nsnc23)c(Br)c1 (stereo not given) | -24.2 | –
37 | COc1cc(NC(=S)NCCC(c2ccccc2)c2ccccc2)cc(OC)c1 | -20.2 | –
38 | CCOC(=O)c1sc(NC(=O)c2ccncc2)nc1C | -19.8 | –
39 | COc1ccc(-c2nn(-c3ccccc3)cc2/C=N/n2cnnc2)cc1OC | -14.1 | –
40 | O=C(CSc1nnc(SCc2ccccc2)s1)N/N=C/C=C/c1ccco1 | – | 12.6 µM (active)
